Data taken from PubChem BioAssay (NCATS).
Activity calls are given as the source filed them. How the calls were made is not given here.
Potency means the concentration at half of the fitted maximal effect.

What follows are molecules tested on HIV-1 nucleocapsid protein NCp7 (binding to TG oligonucleotide) (assay: HIV Nucleocapsid (AID 346;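 further: potency is for inhibitors that block NC binding and lower polarization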)). Settings: HIV-1 NC / fluorescein-TGTGTGTG probe, fluorescence polarization.
Outline: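 HIV-1 NC (100 nM) binding to fluorescein-labelled ssDNA TG4xF (10 nM) in Hepes pH 7.5, 250mM NaCl, 1uM ZnCl2, TCEP and 2-mercaptoethanol; compounds pin-transferred, 1 hr room temperature, fluorescence polarization read on CCD imager.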
For `COc1cccc(-c2cncnc2NCc2ccccc2OC)c1`, the Potency was > 20 µM (inactive).
In the case of `O=C(c1ccncc1)N1CCC2(CCCN(Cc3ccncc3)C2)CC1`, the Potency is reported as > 20 µM (inactive).
In the case of `N#Cc1cccc(NC(=O)N2CCC3(CC2)CCN(C(=O)c2cccc(F)c2)CC3)c1`, the Potency is reported as > 20 µM (inactive).
In the case of `COc1ncc2nc(-c3cn(C)c4ccccc34)c(=O)n(-c3ccccc3)c2n1`, the Potency is reported as > 20 µM (inactive).
In the case of `O=c1c(-c2cccs2)nc2cncnc2n1C1CC1`, the Potency is reported as > 20 µM (inactive).
For `COc1ccccc1CN1CCC2(CC1)CCN(C(=O)c1csnn1)CC2`, the Potency was > 20 µM (inactive).
`COCCNc1nc(-c2ccccc2C(F)(F)F)nc2ccccc12` was tested, and the Potency was > 20 µM (inactive).
With `COc1ccc(-c2nc3cnc(Nc4cccc(OC)c4)nc3n(Cc3cccs3)c2=O)cc1` the Potency was 0.247 µM (active).
With `Cc1noc(C)c1-c1nc(N(C)Cc2ccco2)c2ccccc2n1` the Potency was > 20 µM (inactive).
`O=C(Nc1cccc(F)c1)N1CC[C@@]2(CCCN(C(=O)c3csnn3)C2)C1` was tested, and the Potency was > 20 µM (inactive).
In the case of `CC(=O)N1CCC2(CC1)CN(Cc1cc(C(F)(F)F)cc(C(F)(F)F)c1)C2`, the Potency is reported as > 20 µM (inactive).
With `O=C(c1cccc(F)c1)N1CCC2(CCCN(Cc3nccs3)C2)CC1` the Potency was > 20 µM (inactive).
In the case of `COc1ccc(Oc2ncc3nc(-c4ccc(OC)cc4)c(=O)n(C4CC4)c3n2)cc1`, the Potency is reported as > 20 µM (inactive).
`Cc1ccccc1-c1ccc2ncnc(-n3ccnc3)c2c1` was tested, and the Potency was > 20 µM (inactive).
In the case of `COc1ccccc1-c1cncnc1NCc1cnc(C)cn1`, the Potency is reported as > 20 µM (inactive).
With `COC(=O)N1CCC2(CCN(C(=O)Nc3ccc(OC)cc3)CC2)CC1` the Potency was > 20 µM (inactive).
In the case of `CN1CCN(c2ccnc(-c3ccc(N(C)C)cc3)n2)CC1`, the Potency is reported as > 20 µM (inactive).
For `CCNc1ncc2nc(-c3ccccc3)c(=O)n(CCc3ccccc3)c2n1`, the Potency was > 4 µM (inactive).
`CCNc1ncc2nc(-c3ccc(F)cc3)c(=O)n(C[C@H]3CCCO3)c2n1` was tested, and the Potency was > 20 µM (inactive).
`COC(=O)N1CCC[C@@]2(CCN(c3ccccc3)C2)C1` was tested, and the Potency was > 20 µM (inactive).
For `COc1ccc(CNc2ncncc2-c2ccccc2C(F)(F)F)c(OC)c1`, the Potency was > 20 µM (inactive).
For `CS(=O)(=O)N1CCC[C@@]2(CCN(C(=O)Nc3cccc(F)c3)C2)C1`, the Potency was > 20 µM (inactive).
With `O=c1c(-c2cc(F)cc(F)c2)nc2cnc(N3CCOCC3)nc2n1Cc1ccc(F)cc1` the Potency was > 20 µM (inactive).
In the case of `CN1CCN(c2ncc3nc(-c4ccccc4)c(=O)n(Cc4ccc(F)cc4)c3n2)CC1`, the Potency is reported as > 20 µM (inactive).
For `N#CCCn1c(=O)cnc2cnc(Oc3ccccc3)nc21`, the Potency was > 20 µM (inactive).
For `CN(C)c1ccc(-c2nccc(Nc3ccc(F)cc3)n2)cc1`, the Potency was > 20 µM (inactive).
In the case of `Cn1cccc1C(=O)N1CCC2(CCN(C(=O)Nc3ccccc3)CC2)CC1`, the Potency is reported as > 20 µM (inactive).
For `CN(C)c1ncc2nc(-c3cc(F)cc(F)c3)c(=O)n(C3CC3)c2n1`, the Potency was > 20 µM (inactive).
`O=C(c1ccncc1)N1CCC2(CCCN(c3ncccn3)C2)CC1` was tested, and the Potency was > 20 µM (inactive).
With `CC(C)NC(=O)N1CCC2(CC1)CCN(S(C)(=O)=O)CC2` the Potency was > 20 µM (inactive).
For `COc1ccccc1CN1CC[C@@]2(CCCN(C(=O)c3cnccn3)C2)C1`, the Potency was > 20 µM (inactive).
`CCNc1ncc2nc(C)c(=O)n(CCC#N)c2n1` was tested, and the Potency was > 20 µM (inactive).
In the case of `Cc1cccc(CNc2cc(-c3ccoc3)ncn2)c1`, the Potency is reported as > 20 µM (inactive).
In the case of `N#CCCn1c(=O)c(-c2cc(F)cc(F)c2)nc2cnc(N3CCOCC3)nc21`, the Potency is reported as > 20 µM (inactive).
For `CN(C)c1cc(-c2cccc(NS(C)(=O)=O)c2)ncn1`, the Potency was > 20 µM (inactive).
With `COc1ccccc1CNc1ncnc2ccc(-c3cccc(C#N)c3)cc12` the Potency was > 20 µM (inactive).
For `CN(C)C(=O)c1ccc(-c2cc(NCc3cccnc3)ncn2)cc1`, the Potency was > 20 µM (inactive).
For `COCC(=O)N1CCC[C@@]2(CCN(Cc3ccccc3)C2)C1`, the Potency was > 20 µM (inactive).
In the case of `COc1cccc(-c2nccc(NCc3cnc(C)cn3)n2)c1`, the Potency is reported as > 20 µM (inactive).
For `O=c1cnc2cnc(Oc3ccccc3)nc2n1Cc1cccs1`, the Potency was > 20 µM (inactive).
